Source: PubChem BioAssay (National Center for Advancing Translational Sciences (NCATS))
POLI inh: DNA polymerase iota (human) inhibition | Q9UNA4 | Pol iota fluorescent replication assay, 10 min | Potency, µM (titrated, usually from 115 µM), for the others: top-dose activity, negative = inhibition, most hits filed as inhibitors | 390,000 compounds, 1% hits | AID 588590
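Pol iota at 10 nM preincubated 15 min with compounds at room temperature; reaction started with fluorescent substrate, 50 nM final. Fluorescence read kinetically at 0 and 10 min; buffer-only wells as negative control.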
POLK inh: inhibitors of human DNA polymerase kappa; Q9UBT6; purified Pol kappa, fluorescent DNA synthesis assay, 10 min; Potency, µM (highest dose often 107 µM), inactives show at the highest dose activity, negative = inhibition, hits mostly inhibitors; 400,000 compounds, 0.53% hits; note: % is set by controls: 0 for no effect and ±100 for the full control effect
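Kinetic fluorescence screen: compound preincubated 15 min RT with 10 nM enzyme; 50 nM substrate (final) initiates; reads at 0/10 min.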
WRN helicase inh: blocks human WRN helicase | AID 651768 | Q14191 | Potency, µM (top dose mostly 114 µM), inactives show at the highest dose activity change, negative = inhibition, actives largely listed as inhibitors | 360,000 compounds, 0.46% hits | WRN helicase unwinding, fluorescent forked duplex, kinetic; note: % is set by controls: 0 for no effect and ±100 for the full control effect; nearly all actives have a fitted effect of over 55% in size
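Screening of the MLSMR collection measured strand separation of a quenched forked DNA duplex (100 nM) by 20 nM WRN with 2 mM ATP, all final. Compounds were preincubated with enzyme 15 min at room temperature.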
Pol beta inh: inhibitors of human DNA polymerase beta. P06746. 340,000 compounds, 1.3% hits. AID 485314. Potency, µM (series often up to 114 µM), without a hit: at the top dose activity change, negative = inhibition, hits mostly inhibitors. Pol beta primer extension/strand displacement, fluorescence kinetic; note: % is set by controls: 0 for no effect and ±100 for the full control effect
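Homogeneous kinetic assay of primer extension and strand displacement by 10 nM Pol beta, preincubated 15 min at room temperature with compound before 50 nM substrate (final) was added. Read at 0 and 10 min; four-parameter Hill fit.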
FEN1 inhibitor: blocks human flap endonuclease 1 | P39748 | Recombinant FEN1 flap cleavage, fluorescence, 15 min | Potency, µM (series often up to 114 µM), for inactives: at the top dose activity change, negative = inhibition, usual class: inhibitors | 390,000 compounds, 0.35% hits | AID 588795; note: % is set by controls: 0 for no effect and ±100 for the full control effect; nearly all actives have a fitted effect of over 65% in size
Target sequence (P39748 whole entry, looked up): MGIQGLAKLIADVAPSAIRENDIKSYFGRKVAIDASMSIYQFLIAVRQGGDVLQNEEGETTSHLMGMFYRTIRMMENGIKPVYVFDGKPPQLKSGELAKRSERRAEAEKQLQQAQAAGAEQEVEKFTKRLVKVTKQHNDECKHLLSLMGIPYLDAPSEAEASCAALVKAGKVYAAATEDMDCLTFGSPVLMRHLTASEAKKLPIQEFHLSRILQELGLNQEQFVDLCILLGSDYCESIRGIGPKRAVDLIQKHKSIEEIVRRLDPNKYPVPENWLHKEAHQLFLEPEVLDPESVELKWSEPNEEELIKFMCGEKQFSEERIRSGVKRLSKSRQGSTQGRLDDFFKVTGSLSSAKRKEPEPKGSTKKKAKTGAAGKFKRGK
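Potency values derive from four-parameter Hill fits of normalized qHTS data. The reaction used 10 nM FEN1 preincubated 15 min at room temperature with compound, then 50 nM DNA substrate, read at 0 and 15 min.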
Pol eta inh: inhibitors of human DNA polymerase eta; 390,000 compounds, 1.2% hits; Q9Y253; recombinant Pol eta, fluorescent DNA replication assay; Potency, µM (series often up to 114 µM), for inactives: at the top dose activity change, negative = inhibition, most hits filed as inhibitors; note: % is set by controls: 0 for no effect and ±100 for the full control effect
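Fluorescent replication assay: 50 nM final substrate added after a 15 min room-temperature compound preincubation with 10 nM enzyme. Signal taken at 0 min and again at 10 min.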
Numbers without * were called inactive; ? = inconclusive; nt = no result given; [ ] = dose if it differs, or a comment. The list is not random: actives were taken first. Their share in the collection is about 2.4%. Calls come from the whole dose curve; as a rule, active = well fitted curve in the direction sought with a large enough effect; inconclusive = small, poorly fitted or top-dose-only effect, or another doubt; inactive = no such curve, though single readings can be large; an effect the other way counts as inactive or inconclusive. Potency is the fitted concentration of half-maximal effect.

SMILES	POLI inh	POLK inh	WRN helicase inh	Pol beta inh	FEN1 inhibitor	Pol eta inh
COc1cccc(/C=N/NC(=O)c2cc(-c3ccccn3)nc3ccccc23)c1O	38.4%	0.1%	-19.5%	nt	-0.9%	-8.7%
CCC[N+](C)(C)c1ccc(/C=C/c2ccncc2)cc1	?	-27.0%	nt	nt	?	nt
COc1ccc(Cn2c(=O)n(Cc3ccco3)c(=O)c3oc4ccccc4c32)cc1	-10.5%	-9.2%	nt	?	-4.9%	-13.4%
COc1cc(/C=C2\SC(=O)N(CC(=O)Nc3ccccc3F)C2=O)cc(Cl)c1O	?	?	-8.2%[57.1 µM]	?	-30.7%	50.1µM*
Cc1ccc(-c2cc(C(=O)N/N=C/c3c[nH]c4ccccc34)n[nH]2)o1	?	?	-15.3%	28.2µM*	-7.1%	-14.7%
O=C(/C=C/c1ccc([N+](=O)[O-])cc1)/C=C/c1ccco1	nt	nt	nt	10µM*	nt	nt
COc1ccc(/C=C2\SC(=S)N(NC(=O)c3ccncc3)C2=O)cc1OC	nt	nt	nt	29.2%	nt	nt
COc1ccc(-c2cc(C(=O)O)c(C)o2)cc1OC	14.2%	3.6%	4.0%	7.3%	8.0%	5.6%
COc1ccc(N2CCN(C(c3ccc(C)cc3)c3nnnn3C(C)(C)C)CC2)cc1 (configuration not stated)	10.1%	6.9%	nt	nt	3.5%	nt
CCOc1ccc(Oc2ccccc2NS(=O)(=O)c2ccc(CCC(=O)O)cc2)cc1	15.9%	-12.1%	0.3%[11.6 µM]	nt	-3.6%	35.5µM*
C=CC1=C(C)C2=Cc3c(C=C)c(C)c4[n]3[Sn+2][n]3c(c(C)c(CCC(=O)O)c3=CC3=NC(=C4)C(C)=C3CCC(=O)O)=CC1=N2	nt	12.6µM*	nt	nt	nt	nt
Cc1ccc(NC(=O)CN2C(=O)C(c3ccccc3)=NC2(C)C)cc1C	41.2%	-11.7%	nt	2.2%	-8.8%	nt
CCCCC(=O)OCC(=O)C1(O)Cc2c(O)c3c(c(O)c2C(OC2CC(NC(=O)C(F)(F)F)C(O)C(C)O2)C1)C(=O)c1c(OC)cccc1C3=O (configuration not stated)	?	?	7.94µM*	nt	-31.7%	-21.6%
O=C(NCCOCCn1c(=O)oc2ccccc21)Nc1ccc(F)cc1F	2.5%	-9.3%	nt	10.4%	-13.7%	0.3%
CN(C)CCNc1cc(N2CCN(C)CC2)ncn1	-5.0%	-20.6%	nt	nt	-1.1%	nt
CCN1CCc2nc3sc(C(=O)c4ccccc4)c(N)c3cc2C1	69.1%	-15.9%	nt	10.0%	-14.5%	3.9%
Cc1cc(C)cc(NS(=O)(=O)c2ccc3[nH]cc(C(=O)NC4CCCCC4)c(=O)c3c2)c1	-27.8%	-16.5%	nt	?	-4.8%	-16.3%
O=C(Nc1ccc(S(=O)(=O)Nc2nccs2)cc1)c1ccc(N2C(=O)c3ccccc3C2=O)cc1	70.8µM*	?	-11.0%	22.4µM*	-5.9%	?
CCCCCCC[n+]1ccc(/C=C/c2c(C)[nH]c3ccccc23)c2ccccc21	79.4µM*	?	nt	nt	44.7µM*	nt
COc1cccc(/C=c2/[nH]c(=O)/c(=C\c3cccc(OC)c3OC)[nH]c2=O)c1OC	1.6%	-4.2%	nt	nt	-5.8%	nt
O=C(COc1ccccc1[N+](=O)[O-])Nc1ccc2oc(=O)ccc2c1	-9.3%	6.5%	-5.1%	-10.5%	19.5%	2.9%
CCc1ccc(OCC(=O)NC(=S)Nc2ccc(C)cc2C)c(Br)c1	79.4µM*	-2.5%	-3.6%[57.1 µM]	9.7%	0.6%	-2.0%
COc1cccc(NC(=O)Cn2c(=O)n(CCc3cccc(C)c3)c(=O)c3ccccc32)c1	89.1µM*	-26.6%	nt	-16.2%	?	-6.2%
COc1ccccc1C(=O)Nc1ccc2nc(N3CCC(C)CC3)cc(C)c2c1	10.2%	3.1%	nt	-16.4%	-2.1%	nt
Cc1ccc(Cl)cc1NC1=C/C(=N\S(=O)(=O)c2cccs2)c2ccccc2C1=O	3.98µM*	-4.9%	-12.0%	2.6%	0.7%	?
